About 83,000 compounds went through this panel and 20% of them were active in at least one assay; those are over-represented in the sample as a whole.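 Each cell line was grown in a 96-well plate and treated with one concentration of compound for 48 hours. Values below 10 were considered active.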 A number with no mark means an inactive call. Activity calls are given as the source filed them.
What was measured:
Experiment in all cases: NCI-60 one-dose screen, 48 h (100 = growth as untreated, 0 = no growth, -100 = all killed)
Settings in all cases: 10 µM unless noted
NCI-H23 lung = system: NCI-H23 lung
NCI-H226 lung = system: NCI-H226 lung
NCI-H322M lung = system: NCI-H322M lung
HOP-62 NSCLC = system: HOP-62 NSCLC
NCI-H460 lung = system: NCI-H460 lung
HOP-92 NSCLC = system: HOP-92 NSCLC
NCI-H522 lung = system: NCI-H522 lung
A549/ATCC NSCLC = system: A549/ATCC NSCLC
786-0 renal = system: 786-0 renal
COLO 205 colon = system: COLO 205 colon

Row | Structure (SMILES) | growth (NCI-H23 lung) | growth (NCI-H226 lung) | growth (NCI-H322M lung) | growth (HOP-62 NSCLC) | growth (NCI-H460 lung) | growth (HOP-92 NSCLC) | growth (NCI-H522 lung) | growth (A549/ATCC NSCLC) | growth (786-0 renal) | growth (COLO 205 colon)
1 | CC(C)C[C@@H](C(=O)N[C@H](C(=O)OC1CCCC1)c1ccccc1)[C@H](O)C(=O)NO | 55.6% | 70.1% | 69.2% | 26.9% | 92.4% | 65.7% | 41.1% | 56% | 67.8% | 78.6%
2 | CN1CCN(Cc2ccc(NC(=O)c3cncc(C#Cc4cncc5[nH]ncc45)c3)cc2C(F)(F)F)CC1 | 7.77% (active) | -43.3% (active) | 13.7% | 7.14% (active) | 3.22% (active) | -22.9% (active) | 23.2% | 13.1% | 20.6% | 1.42% (active)
3 | C[C@@H](CO)[C@@H]1CC[C@]2(C(=O)N3CCN(C)CC3)CC[C@]3(C)[C@H](CC[C@@H]4[C@@]5(C)CC[C@H](O)C(C)(C)[C@@H]5CC[C@]43C)[C@@H]12 | 78.5% | 81.4% | 99.7% | 116% | 49.4% | 47.7% | 74.1% | 88.6% | 74% | 90.2%
4 | Cc1ccc2[nH]c(=O)c3c(c2c1)OC(N)=C(C#N)C31C(=O)c2cccc3cccc1c23 (stereo not given) | 103% | 91.1% | 100% | 98.2% | 101% | 104% | 89.3% | 103% | 100% | 103%
5 | CCCCc1oc2ccccc2c1C(=O)c1ccc(O)cc1 | -5.52% (active) | 92.8% | 85.1% | 79.3% | 84.4% | 68.2% | 66.7% | 76.6% | 79.5% | 118%
6 | CN1C(=O)N(C)C2C1NC(=S)N2/N=C/C=C/c1ccccc1[N+](=O)[O-] (stereo not given) | 38.2% | 28.4% | 49.3% | 26.2% | 12.6% | 33.9% | 9.84% (active) | 31.3% | 26.6% | 14.3%
7 | CCCNc1nc2ccccc2c2c(=O)c3cccc(Cl)c3sc12 | 74.1% | 84.9% | 89.6% | 88.3% | 78.7% | 89.5% | 82.3% | 94% | 110% | 94.7%
8 | COc1cc(-c2nc3ccc(C)cc3[nH]2)ccc1OCC(=O)N=Nc1c(O)[nH]c2ccc(Cl)cc12 | 23.2% | 86.8% | 36.9% | 18.3% | -56.1% (active) | 2.42% (active) | 20.6% | 29.7% | -82.5% (active) | -15.9% (active)
9 | CC1(C)CC[C@]2(C(=O)O)CC[C@]3(C)C(=CC[C@@H]4[C@@]5(C)C[C@@H](Cc6cn([C@@H]7O[C@H](CO)[C@@H](O)[C@H](O)[C@H]7O)nn6)[C@H](O)C(C)(C)[C@@H]5CC[C@]43C)[C@@H]2C1 | 104% | 98.3% | 97.4% | 89.2% | 106% | 102% | 106% | 85% | 95.8% | 113%
10 | CCOC(=O)c1ccc2c(c1)c1c(C)c3ccncc3c(C)c1n2C | -26.4% (active) | -37.1% (active) | 18.1% | -16.1% (active) | -5.22% (active) | 1.34% (active) | -52.6% (active) | 8.4% (active) | 16.7% | -44.7% (active)
11 | Nc1c(C(=O)Nc2ccncc2)sc2nc3c(cc12)CCCCC3 | 61.8% | 72.3% | 99.9% | 81.8% | 81.6% | 73% | 73.9% | 89.5% | 79.1% | 86.5%
12 | COC(=O)c1nc(-c2ccccc2)oc1S(=O)(=O)N1CCC(C(N)=O)CC1 | 90.4% | 85.2% | 93.6% | 104% | 102% | 23.7% | 0.81% (active) | 98.8% | 51.9% | 20.6%
13 | CCN(CC)CCOc1ccc(Nc2ncc3cc(-c4ccc(O)cc4)c(=O)n(C)c3n2)cc1 | 69.8% | 43.8% | 47.7% | 49.9% | 78.9% | 76.6% | 27.3% | 49% | -76.5% (active) | 38.4%

From PubChem BioAssay (NCI)
